In PubChem BioAssay (EPA / NIEHS):
“And” between values parts separate entries of the source, which are not always exact repeats. Identical values can stand only once. Records with an inconclusive call do not appear. The source made the active and inactive calls. How the source made its calls, unless noted: active means hit-call score of the fitted dose curve at least 0.9, where 1 is the maximum; inactive means score below 0.9.

What was measured:
[1] = system: Brachyury (BRA) Protein Expression, TBXT (gene 6862); assay: CCTE_Deisenroth_DEVTOX-GLR_Endo_BRA: CCTE's DevTox GLR-Endo Assay Evaluation of Brachyury (BRA) Protein Expression, Deisenroth Lab (AID 2284417)
Outline: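 Read-out: BRA+ cell count divided by total cell count by high-content imaging (5 fields per well), expressed relative to 0.2% DMSO solvent control. RUES2-GLR cells dosed twice over a 48 h differentiation; concentrations 1 nM - 200 uM.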

[2] = CCTE_Deisenroth_DEVTOX-GLR_Endo_CellCount: Viability Assessment in CCTE's DevTox GLR-Endo Assay, Deisenroth Lab (AID 2284420)
Outline: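 Measured 48 h after dosing: fluorescent nuclei counted by imaging in human RUES2-GLR cells under defined differentiation media, tested at 1 nM - 200 uM. Values are percent cell-count change relative to 0.2% DMSO.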

[3] = system: SRY-box transcription factor 17 (SOX17) Protein Expression, Deisenroth Lab, SOX17 (gene 64321); assay: CCTE_Deisenroth_DEVTOX-GLR_Pluri_SOX17: CCTE's DevTox GLR-Pluri Assay Evaluation of SRY-box transcription factor 17 (SOX17) Protein Expression, Deisenroth Lab (AID 2284427; active means hit-call score of the fitted dose curve at least 0.9, where 1 is the maximum)
Outline: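 Using an inducible fluorescent SOX17 reporter in human pluripotent RUES2-GLR cells, compounds (1 nM - 200 uM) were given twice over 48 h differentiation. Percent SOX17+ cells minus DMSO control came from high-content image analysis.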

[4] = system: SRY-box transcription factor 2 (SOX2) Protein Expression, Deisenroth Lab, SOX2 (gene 6657); assay: CCTE_Deisenroth_DEVTOX-GLR_Pluri_SOX2: CCTE's DevTox GLR-Pluri Assay Evaluation of SRY-box transcription factor 2 (SOX2) Protein Expression, Deisenroth Lab (AID 2284428)
Outline: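 Percent SOX2+ RUES2-GLR cells, determined by fluorescence microscopy after 48 h and two 24-h-interval chemical exposures spanning 1 nM–200 uM, served as the endpoint. Values are expressed relative to 0.2% DMSO; total cell counts assessed viability.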

[5] = system: Brachyury (BRA) Protein Expression, Deisenroth Lab, TBXT (gene 6862); assay: CCTE_Deisenroth_DEVTOX-GLR_Pluri_BRA: CCTE's DevTox GLR-Pluri Assay Evaluation of Brachyury (BRA) Protein Expression, Deisenroth Lab (AID 2284429; active means hit-call score of the fitted dose curve at least 0.9, where 1 is the maximum)
Method: CCTE_Deisenroth_DEVTOX-GLR_Pluri assay is a cell-based, multiplex-readout assay that uses RUES2-GLR, a human pluripotent cell line, with measurements taken at 48 hours after chemical dosing in a 384-well microplateCCTE_Deisenroth_DEVTOX-GLR_Pluri_BRA is 1 of 4 assay components calculated from the CCTE_Deisenroth_DEVTOX-GLR_Pluri assay and it measures an the percentage of cells in an mesoderm state. Using a type of inducible fluorescent protein reporter, gain-of-signal activity can be used to understand changes in gene expression with fluorescent microscopy. The percentage of BRA+ cells are determined by calculating the number of BRA+ cells divided by the cell count. To generalize the intended target to other relatable targets, this assay component is annotated to the transcription factor intended target family, where the subfamily is T-box protein.Data from the assay component CCTE_Deisenroth_DEVTOX-GLR_Pluri_BRA was analyzed as 1 assay endpoint. The endpoint is the percent BRA+ cell population minus the 0.2% DMSO control in the CCTE_Deisenroth_DEVTOX-GLR_Pluri assay. Furthermore, this assay endpoint can be referred to as a secondary readout, because this assay has produced multiple assay endpoints where this one serves as a measure of mesoderm differentiation.
All assay protocols are aligned to the DevTox GLR-Endo assay workflow. Cells are seeded into 384-well microplates for 24 hours prior to initiating differentiation in defined media for a total duration of 48 hours. A total of two chemical exposures are administered in 24-hour intervals during the 48-hour differentiation period. At the assay termination point, cells are fixed and stained with a fluorescent dye demarcating the nucleus. High-content imaging is used to acquire brightfield and fluorescent channel images across 5 fields per well. Cell identification and mean biomarker fluorescence intensities are calculated with image analysis software to determine the total cell counts for viability assessment and the biomarker expression frequency for each lineage-dependent assay. […]

[6] = CCTE_Deisenroth_DEVTOX-GLR_Pluri_CellCount: Viability Assessment in CCTE's DevTox GLR-Pluri Assay Evaluation of Total Cell Counts, Deisenroth Lab (AID 2284430)
Outline: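 RUES2-GLR human pluripotent cells, seeded 24 h, then differentiated 48 h with two chemical exposures 24 h apart; 10-point series 1 nM - 200 uM. Fixed, nuclear-stained, imaged (5 fields/well); nuclei count as % change vs 0.2% DMSO.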

[7] = CCTE_Padilla_ZF_Score.Blood_pooling: CCTE's 144 Hour Post-fertilization zebrafish Assay Score for Blood Pooling, Padilla Lab (AID 2284415)
Outline: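 Wild-type outbred zebrafish embryos, one per well in 10% Hanks', exposed from 6–8 hpf in sealed plates at 26C on 14:10 h light:dark, rinsed at 5 dpf. Blinded stereomicroscope scoring of blood pooling at 6 dpf; gain-of-signal versus DMSO.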

[8] = CCTE_Padilla_ZF_Score.Any: CCTE's 144 Hour Post-fertilization zebrafish Assay Score for Any Mortality or Malformation, Padilla Lab (AID 2284416)
Outline: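 Wild-type zebrafish embryos with chorions, one per well in 10% Hanks' from 6–8 hpf, dosed in sealed plates at 26 C, 14:10 h light:dark; rinsed at 5 dpf; blinded scoring at 6 dpf for death or malformation, versus DMSO.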

Measured: AC50

CC1=C(/C=C/C(C)=C/C=C/C(C)=C/C(=O)O)C(C)(C)CCC1
active: [1] 8.08 µM | [2] 4.43 µM | [3] 14.1 µM | [4] 0.576 µM | [5] 12 µM

CC(O)CO (configuration not stated)
not listed: [7] | [8]
inactive: all other assays above

C=C(C)C(=O)OCCC(F)(F)C(F)(F)C(F)(F)C(F)(F)C(F)(F)C(F)(F)F
inactive: [7] | [8]

OCCC(F)(F)C(F)(F)C(F)(F)C(F)(F)C(F)(F)C(F)(F)F
active: [8] 28.6 µM
inactive: [7]

C[C@@H]1C[C@H]2[C@@H]3CCC4=CC(=O)C=C[C@]4(C)[C@@]3(F)[C@@H](O)C[C@]2(C)[C@@]1(O)C(=O)COP(=O)(O)O
not listed: [7] | [8]
inactive: all other assays above

NCC(F)(F)C(F)(F)C(F)(F)C(F)(F)C(F)(F)C(F)(F)C(F)(F)F
inactive: [7] | [8]

OCCC(F)(F)C(F)(F)C(F)(F)C(F)(F)C(F)(F)C(F)(F)C(F)(F)C(F)(F)F
inactive: [7] | [8]

FC(F)(I)C(F)(F)C(F)(F)C(F)(F)C(F)(F)C(F)(F)I
active: [7] 28.6 µM and 3 µM | [8] 10 µM and 3.34 µM
